From PubChem BioAssay AID652054 (National Center for Advancing Translational Sciences (NCATS), 2013) come the findings set out here.

Structures are written as SMILES. In all, about 360,000 compounds went through this assay and about 9,100 (2.5%) were called active. Inconclusive results (about 4%) are left out. Cut-off read from the data, not from the text of the source: active = max response below about -50%; inconclusive = no clear call, values can overlap the other calls; inactive = above that. Only a selection was taken, and actives are over-represented in it overall.
% is set by controls: 0 for no effect and ±100 for the full control effect.

D(3) dopamine receptor (Homo sapiens), sequence (P35462 whole entry, looked up): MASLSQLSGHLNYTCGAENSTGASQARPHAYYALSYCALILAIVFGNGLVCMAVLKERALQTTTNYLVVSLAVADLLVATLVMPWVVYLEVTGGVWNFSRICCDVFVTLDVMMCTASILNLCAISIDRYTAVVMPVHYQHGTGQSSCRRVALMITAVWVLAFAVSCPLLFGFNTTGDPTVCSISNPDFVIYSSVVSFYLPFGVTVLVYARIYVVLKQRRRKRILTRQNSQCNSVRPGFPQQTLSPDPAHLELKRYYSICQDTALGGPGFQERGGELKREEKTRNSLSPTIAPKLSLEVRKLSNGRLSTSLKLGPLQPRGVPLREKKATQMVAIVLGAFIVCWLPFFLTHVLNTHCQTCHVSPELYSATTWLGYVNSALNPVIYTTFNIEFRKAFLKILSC

The target in the assay is D(3) dopamine receptor (Homo sapiens) (UniProt P35462). The experiment in a line: qHTS of D3 Dopamine Receptor Antagonist: qHTS. The conditions noted are these: D3R cells, DiscoveRx beta-arrestin luminescence, antagonist mode; active compounds read low. An outline of the steps:
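Cells plated overnight at 1500 cells/well, then exposed to library compounds with dopamine controls for 90 minutes at 37 degrees C. DiscoveRx reagent added for 30–60 minutes at room temperature; luminescence read, quantitative HTS format.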
In general terms: qHTS replaces the single test concentration by a dilution series.
Consider `COc1ccccc1C(c1nnnn1C(C)(C)C)N1CCN(Cc2ccccc2)CC1` (stereo not drawn), for which the max response, negative = inhibition is -90.6% (active). With `Cc1ccc(S(=O)(=O)N2CCC(=O)N([C@H](COCc3ccccc3)C(C)C)CC2)cc1`, the max response, negative = inhibition was 8.56% (inactive).

For the compound `OCCNc1nc(Nc2ccc(Cl)c(Cl)c2)nc2ccccc12`, the max response, negative = inhibition is -28.2% (inactive). For the compound `COc1ccc(C(C(=O)Nc2c(C)cccc2C)N2CCN(c3ccc(C)cc3)CC2)cc1` (stereo not drawn), the max response, negative = inhibition is 11.5% (inactive). As for `Cc1ccc(C(=O)OCC(=O)NC2CCCCCCC2)cc1C`, the max response, negative = inhibition is 5.37% (inactive). On to `Cc1cccc(N(CC(O)CN(C)C)S(=O)(=O)c2ccccc2)c1` (stereo not drawn), for which the max response, negative = inhibition is 0.407% (inactive). In the case of `COc1ccc(C2C(C#N)=C(N)Oc3n[nH]c(C)c32)cc1CN1CCN(c2ccc(F)cc2)CC1` (stereo not drawn), the max response, negative = inhibition is -95% (active). The same measure for `Cc1cc(=O)oc(C)c1C(=O)NC1CC(C)(C)NC(C)(C)C1`: -75.7% (active); for `OCCN1CCN(c2ncnc3c2ncn3[C@H]2CN(Cc3ccco3)C[C@@H](CO)O2)CC1`: -7.83% (inactive); for `CCCCC[C@@H]1C=C(C(=O)OCC)[C@H](c2ccccc2)N1S(=O)(=O)c1ccc(C)cc1`: 0% (inactive). On to `Nc1[nH]c(C(=O)c2ccccc2)c(-c2ccncc2)c1C(=O)NCc1cccc2ccccc12`, for which the max response, negative = inhibition is -9.51% (inactive). The same measure for `O=C(CCl)Nc1ccc(Sc2ccc(NC(=O)CCl)cc2)cc1`: -60.1% (active); for `CC1(C(=O)NCc2ccccc2)CSCC(=O)N1CCCN1CCOCC1` (stereo not drawn): 2.3% (inactive).

In the case of `O=C(c1ccc(CS(=O)Cc2ccccc2Cl)o1)N1CCN(c2ccccc2)CC1` (stereo not drawn), the max response, negative = inhibition was 2.17% (inactive). Consider `Nc1ncnc2c1ncn2[C@@H]1O[C@H](C(=O)N2CCSC2)[C@@H](O)[C@H]1O`, for which the max response, negative = inhibition is -26.3% (inactive). As for `O=C(CO/N=C/c1ccccc1OC(F)F)NC1CCCC1`, the max response, negative = inhibition is 8.59% (inactive). `CC1(C)OC(=O)C2=C(C[C@@H](C3CCCC3)O[C@@H]2c2ccc(Cl)cc2)O1`: the max response, negative = inhibition was 0.96% (inactive).

With `COC(=O)[C@@]1(Sc2ccc(C)cc2)CC(=O)N(c2cccc(SC)c2)[C@@H]1c1ccccc1`, the max response, negative = inhibition is 3.45% (inactive). For `CNC(=S)Nc1ccc([N+](=O)[O-])cc1`, the max response, negative = inhibition is -17.8% (inactive). With `O=C(NCc1ccc(F)cc1)c1cc(C2CCCCN2C(=O)c2cccs2)on1` (stereo not drawn), the max response, negative = inhibition was 12.8% (inactive).

`O=C(c1cc(C2CCCCN2S(=O)(=O)c2ccccc2)on1)N1CCOCC1` (stereo not drawn): the max response, negative = inhibition is 44.2% (inactive).

For the compound `CC(C)(C(=O)N1CCC1(C)C(=O)NS(=O)(=O)c1ccc(Br)cc1)c1ccccc1` (stereo not drawn), the max response, negative = inhibition was 11.9% (inactive). With `O=S1(=O)CC(N2CCSCC2)CN1Cc1cn(Cc2cccc(Cl)c2)nn1` (stereo not drawn), the max response, negative = inhibition is 26.4% (inactive). Consider `CC(=O)c1ccc(Nc2nc(C(N)c3ccccc3Cl)cs2)cc1` (stereo not drawn), for which the max response, negative = inhibition is 0% (inactive). The same measure for `CCc1ccccc1NC(=O)CN1CCN(C(=O)c2cc(C3CC3)nn2-c2ccccc2)CC1`: 13.7% (inactive); for `Cc1cccc(NC(=O)CCN2CC(C)CC(C)C2)c1` (stereo not drawn): -1.96% (inactive); for `CCCCNC(=O)c1nc(C2CCN(S(=O)(=O)c3ccc(F)c(F)c3)CC2)oc1-c1cccc(C(F)(F)F)c1`: 7.15% (inactive). Consider `COc1ccc(Cl)cc1-c1cc(C(=O)Nc2cc(OC)c(OC)c(OC)c2)[nH]n1`, for which the max response, negative = inhibition is 106% (inactive).

In the case of `C[C@H](CO)N1C[C@H](C)[C@@H](CN(C)C(=O)C2CCCCC2)OCc2cnnn2CCCC1=O`, the max response, negative = inhibition was -18.3% (inactive).

With `C[C@H](CO)N1C[C@H](C)[C@@H](CN(C)C(=O)c2cnccn2)Oc2ncc(Br)cc2C1=O`, the max response, negative = inhibition is -23.4% (inactive).

Consider `CCC(CC)C(=O)N1CC(=O)Nc2ccc(Br)cc2C1c1ccccc1` (stereo not drawn), for which the max response, negative = inhibition was 4.84% (inactive). In the case of `O=C(COc1ccc(Cl)cc1)NCCC1=CCCCC1`, the max response, negative = inhibition is -11.2% (inactive).

Consider `CCOc1ccc(CN2CCN(Cc3ccc4cc(F)ccc4n3)CC2CCO)cc1` (stereo not drawn), for which the max response, negative = inhibition was -27.2% (inactive). Regarding `COc1ccc(NC2CCCN(C(=O)c3ccccc3-c3ncc[nH]3)C2)cc1` (stereo not drawn), the max response, negative = inhibition was -2.79% (inactive). For `COc1ccc(NC(=O)C2Cc3c(-c4cccc(NC(C)=O)c4)ccnc3O2)cc1OC` (stereo not drawn), the max response, negative = inhibition is 0% (inactive). On to `CC(=O)OC[C@@H]1CN(Cc2ccccc2)C[C@H](n2cnc3c(NCc4ccco4)ncnc32)O1`, for which the max response, negative = inhibition was 14.6% (inactive).

Turning to `O=C(c1ccc(-c2ccccc2)cc1)C1CCCN(C(=O)c2cncs2)C1` (stereo not drawn), the max response, negative = inhibition was -57.7% (active). With `Cc1ccc(S(=O)(=O)C(C#N)c2nc3ccccc3nc2N2CCCC2)cc1C` (stereo not drawn), the max response, negative = inhibition is 17.6% (inactive).

In the case of `O=C(/C=C\c1ccc2c(c1)OCO2)NC1(C(=O)Nc2ccc3c(c2)OCCO3)CCCCC1`, the max response, negative = inhibition was -59.6% (active).

For the compound `Clc1ccccc1Nc1nc(NCc2cccs2)nc2ccsc12`, the max response, negative = inhibition is 31.9% (inactive). In the case of `Cc1ccccc1S(=O)(=O)NC(=O)C1(C)CCN1C(=O)C1(c2ccccc2)CCCC1` (stereo not drawn), the max response, negative = inhibition is 15.6% (inactive).

Regarding `COc1ccc(C(CNC(=O)c2ccc(NS(=O)(=O)c3ccc(F)c(C)c3)cc2)N(C)C)cc1` (stereo not drawn), the max response, negative = inhibition was -15.4% (inactive). Take `CN(Cc1ccccc1)Cc1ccccc1F`: the max response, negative = inhibition was -76.7% (active). The same measure for `CN(CC(=O)NC1CCCCC1)S(=O)(=O)c1ccc(Br)s1`: -7.06% (inactive). Take `CCOC(=O)C(NC(C)=O)C(=O)Nc1ccc(OC)cc1` (stereo not drawn): the max response, negative = inhibition is -11.9% (inactive). On to `OC(c1cc(Cl)cc(Cl)c1)c1ncc(-c2ccccc2C(F)(F)F)[nH]1` (stereo not drawn), for which the max response, negative = inhibition is 2.77% (inactive). The same measure for `CC1(C(=O)NCc2ccc(F)c(F)c2)Cc2c(-c3ccc4c(c3)OCO4)ccnc2O1` (stereo not drawn): 19.2% (inactive); for `c1ccc(CNCc2ccc(CNCc3ccccc3)cc2)cc1`: -21.6% (inactive). The same measure for `COc1cccc(-c2sc3ccc(OC)cc3c2-c2ccc(OCCN3CCCCC3)cc2)c1`: -12.2% (inactive); for `CCOc1ccc(NC(=O)N2CCN(CC)CC2)cc1`: 6.64% (inactive). As for `Cc1ccc(CS(=O)(=O)c2ncc(Cl)c(C(=O)Nc3nnc(C)s3)n2)cc1`, the max response, negative = inhibition was -73.5% (active). The same measure for `OC(c1ccc(Cl)c(F)c1)c1ncc(-c2ccccc2Cl)[nH]1` (stereo not drawn): -18% (inactive); for `CCOc1ccc(CN2CCN(Cc3c[nH]c4ccccc34)CC2)cc1`: -60% (active); for `O=c1[nH][nH]c(C(F)(F)F)c1C=NCc1ccccc1Cl`: -70.6% (active).

Consider `CSc1ncccc1C(=O)NCC(c1ccco1)N1CCCCC1` (stereo not drawn), for which the max response, negative = inhibition was 9.6% (inactive).

Turning to `COC(=O)[C@]12CCCCC=C1N(Cc1ccc3c(c1)OCO3)C(=O)[C@H](CC(=O)N1CCOCC1)C2`, the max response, negative = inhibition is 6.26% (inactive). Take `CC1(C(=O)NCc2ccc3c(c2)OCO3)CCN1C(=O)Cc1cccs1` (stereo not drawn): the max response, negative = inhibition was 27.8% (inactive). In the case of `Cc1ccc(-c2nc3ccc(Br)cn3c2Cc2ccccc2C(F)(F)F)cc1`, the max response, negative = inhibition was -15% (inactive). The same measure for `CCOC(=O)C1CCN(S(=O)(=O)c2cc(F)ccc2OC)CC1`: 2.14% (inactive); for `COc1ccc(CN2C3CCCC2CC(NC(=O)c2cccc(F)c2)C3)cc1` (stereo not drawn): -88.5% (active). The same measure for `CCc1cc(C(=O)N(CC)CC(=O)Nc2c(F)cccc2F)sc1C`: 0% (inactive).

In the case of `COc1ccc(C(CNC(=O)c2cccnc2SC)N2CCOCC2)cc1` (stereo not drawn), the max response, negative = inhibition was -18.5% (inactive). For `Nc1nc2ncccn2c1-c1ccccc1`, the max response, negative = inhibition is -1.52% (inactive). As for `Cc1c(Cl)cccc1NC(=O)NCCCN1CCCC1=O`, the max response, negative = inhibition is -2.4% (inactive).

Regarding `COc1ccc(OC)c(C(c2nnnn2C(C)(C)C)N2CCc3ccccc3C2)c1` (stereo not drawn), the max response, negative = inhibition is -1.6% (inactive). As to `S=C(NCCc1ccccc1)N1CCn2cccc2C1c1ccncc1` (stereo not drawn), the max response, negative = inhibition was 6.2% (inactive). Consider `CCC1CCCCN1C(=S)NC(=O)c1ccco1` (stereo not drawn), for which the max response, negative = inhibition was -122% (active). As to `CC(=O)Nc1cc(-c2ccc(N3CCN(C)CC3)cc2)cn2c(-c3cccc(C(=O)N(C)C)c3)cnc12`, the max response, negative = inhibition was 9.1% (inactive). Take `C[C@@H]1CC2=C(C(=O)OC(C)(C)O2)[C@@H](C2CC2)O1`: the max response, negative = inhibition is 20% (inactive).

Take `Fc1ccc(N2CCN(Cc3cnc(Oc4ccc(Br)cc4)s3)CC2)cc1`: the max response, negative = inhibition was -67.9% (active). For `N#CCCn1cnc2ccccc21`, the max response, negative = inhibition is -1.87% (inactive). Regarding `O=C(COC(=O)/C=C/c1ccc(Cl)cc1)NC1CCS(=O)(=O)C1` (stereo not drawn), the max response, negative = inhibition is -20.8% (inactive). Turning to `Cc1ccc(-c2cnc(C(O)c3cccc(C)c3C)[nH]2)cc1` (stereo not drawn), the max response, negative = inhibition is -20.7% (inactive). As to `CC(=O)c1ccc(-c2cnc3c(NC=O)cc(-c4cccc(NS(C)(=O)=O)c4)cn23)cc1`, the max response, negative = inhibition was 127% (inactive).

Turning to `CC(=O)Nc1ccc(N2C(=O)C3C4CC(=O)C(c5ccccc54)C3C2=O)cc1` (stereo not drawn), the max response, negative = inhibition is -60% (active). Turning to `O=C(Nc1ccccc1)N1CCN(Cc2ccccc2)CC1`, the max response, negative = inhibition was -70.6% (active).

Consider `OC(COc1ccc(F)cc1Cl)CN1CCc2ccccc2C1` (stereo not drawn), for which the max response, negative = inhibition was -83.8% (active). For `CCOC(=O)C1CCN(C(=O)/C=C/c2cc(OC)c(OC)c(OC)c2)CC1`, the max response, negative = inhibition is 0.0271% (inactive). Turning to `CCCCCn1nnnc1C1c2ccccc2C(=O)N1Cc1ccco1` (stereo not drawn), the max response, negative = inhibition is -21.5% (inactive). For `CNC(=O)C1CN(C(=O)c2cccc(S(=O)(=O)N3CCc4ccccc43)c2)c2ccccc2O1` (stereo not drawn), the max response, negative = inhibition is -27.2% (inactive).

As to `O=C(NCc1cccnc1)c1cc(C2CCCN(C(=O)C3CCCCC3)C2)on1` (stereo not drawn), the max response, negative = inhibition was 6.18% (inactive). On to `COc1cc(CNCCN(C)C)ccc1OCc1c(F)cccc1Cl`, for which the max response, negative = inhibition is -51.3% (active). Take `Cc1cc(C(=O)N2CCCC2(C)C(=O)O)c(C)o1` (stereo not drawn): the max response, negative = inhibition is 16.6% (inactive).

As for `COc1cccc(C(O)c2nc(-c3ccc(C)c(C)c3)cs2)c1` (stereo not drawn), the max response, negative = inhibition was 0% (inactive).

On to `CC(C)(C)C(=O)NNC(=O)c1ccc(Oc2cc(Cl)cc(Cl)c2)o1`, for which the max response, negative = inhibition is 19.5% (inactive). `NC(=NC(=O)c1ccccc1)N1CCOCC1`: the max response, negative = inhibition is -52.7% (active).

Take `CS(=O)(=O)/C(C#N)=C/c1cccn1S(=O)(=O)c1ccc([N+](=O)[O-])cc1`: the max response, negative = inhibition was -13.9% (inactive). The same measure for `CN(c1ccc(C(=O)N2CCc3ccccc3C2)cc1)S(C)(=O)=O`: 30.4% (inactive).
